Reference: the OligoGym collection

Molecular target: C13orf33
Experiment: pooled miR-30 sensor sort-seq; sequence = guide strand
Settings: shRNA

Row | Sequence | sensor-assay potency score (higher = more potent)
1 | TTACACTGAACTTTCGGTCAGA | 0.151
2 | TTGCTCAATATAGTTTCCCTGT | -0.333
3 | TAATAAAGAACAACATTGGTTT | -0.342
4 | TAATCGTCTCCTTCTTTTCTGG | -0.326
5 | TAACTTAATCGTCTCCTTCTTT | -0.331
6 | TTTATAATCACAGTAGTTGGTC | 0.0911
7 | TAACTTTCTCCAATCACTGAGG | -0.682

Molecular target: C14orf105
Experiment: as above
Settings: shRNA

Row | Sequence | sensor-assay potency score (higher = more potent)
8 | TTAATAATACTTGTTTCTCTGT | -0.864
9 | TTGAATGCAAAGTCCACACGGC | 0.351
10 | TTTGCTTATTAATTCTTGCCTC | 0.114
11 | TTTGCTTTGTGCATTGTCCTGG | 0.729
12 | TTGCTTTGTGCATTGTCCTGGC | 0.239
13 | TTCCATACCAGTTTTCTTGTAA | 0.252
14 | TTTCTTTTCTAGTACCTGCTTT | -0.0807
15 | TTCTTTTCTAGTACCTGCTTTG | -0.834
16 | TTGCTTATTAATTCTTGCCTCT | -0.134
17 | TTTTCTTTAACTCCATTTGGGC | -0.637
18 | TTCCTGAAGTAATTACTCGTGG | -0.0565
19 | TTTCTAGTACCTGCTTTGCTTT | -0.906

Molecular target: C14orf109
Experiment: as above
Settings: shRNA

Row | Sequence | sensor-assay potency score (higher = more potent)
20 | ATGCTCTGTGCAATGGTCCCGA | -0.872
21 | TAACTGCCAAGCATATAGGGAT | -0.363
22 | ATAACTGCCAAGCATATAGGGA | -0.701
23 | TTAAAGAGTCACTCAGCTCTGA | 0.487
24 | AAAAATAACTGTCCACACCCAA | -0.714
25 | TTCAAGGAGTGTGTCCATGTGG | -0.159
26 | TACAATCCCACTCCAATCCATC | -0.538
27 | TTGCAAATAACTGCCAAGCATA | -1.38
28 | AAAATAACTGTCCACACCCAAA | -1.6
29 | TTCATCATTCTCCATGCTCTGT | -0.667
30 | ATAGGAACAAAAACATCTGTAA | -0.255
31 | AAACATAGTAAAATGCTGCTGC | 0.701

Molecular target: C14orf149
Experiment: as above
Settings: shRNA

Row | Sequence | sensor-assay potency score (higher = more potent)
32 | TAAAATCACCACATTTCGCTTC | 0.352
33 | ATGTCCAGGAACATCCACCATG | -1.62
34 | TTCTATTATAAAGCTTGCTGTA | -1.15
35 | TCTTCTATTATAAAGCTTGCTG | -0.472
36 | TCATCTTCTATTATAAAGCTTG | -0.499
37 | TTAAAATCACCACATTTCGCTT | -0.838
38 | TCTATTATAAAGCTTGCTGTAC | -0.349
39 | TATAAGCATCTTTTCCATCTGT | 0.316
40 | TTATAAAGCTTGCTGTACCCGT | 0.0873
